Drawing on PubChem BioAssay AID489028 (Sanford-Burnham Center for Chemical Genomics, 2010), this text covers inhibition for 18 compounds.

Structures are written as SMILES. Screen size: about 10,000 compounds; about 5,600 (56%) were called active. So high a share suggests a set chosen from earlier hits. Only a sample is shown. Unmarked numbers belong to inactive results. No stated cut-off is given here; in the data, active means inhibition above about 40%; inactive means the rest.

In this test the target is Protein Mdm4 (Homo sapiens) + E3 ubiquitin-protein ligase Mdm2 (Homo sapiens) (UniProt O15151+Q00987). Briefly: inhibition of human Mdm2/MdmX pairing – luminescence, single concentration, confirmation (AID 489028). As to conditions: Mdm2-MdmX binding, luminescent assay; at 8 µM; stronger effect = higher value.
Sequence of Protein Mdm4 (Homo sapiens) + E3 ubiquitin-protein ligase Mdm2 (Homo sapiens) (O15151 whole entry, looked up): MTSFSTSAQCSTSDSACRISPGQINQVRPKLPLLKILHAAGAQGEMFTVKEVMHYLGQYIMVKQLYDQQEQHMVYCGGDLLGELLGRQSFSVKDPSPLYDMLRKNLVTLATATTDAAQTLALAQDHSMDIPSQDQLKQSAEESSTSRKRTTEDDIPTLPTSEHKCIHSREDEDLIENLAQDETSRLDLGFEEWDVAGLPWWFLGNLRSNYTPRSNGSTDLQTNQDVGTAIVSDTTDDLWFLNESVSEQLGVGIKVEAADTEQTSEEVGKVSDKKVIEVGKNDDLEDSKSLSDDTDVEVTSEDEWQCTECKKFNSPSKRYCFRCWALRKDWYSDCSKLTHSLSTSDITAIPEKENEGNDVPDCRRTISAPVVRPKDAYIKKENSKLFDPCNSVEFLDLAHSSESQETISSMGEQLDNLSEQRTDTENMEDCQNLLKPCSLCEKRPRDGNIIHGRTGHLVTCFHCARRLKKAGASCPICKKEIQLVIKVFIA
Sequence of Protein Mdm4 (Homo sapiens) + E3 ubiquitin-protein ligase Mdm2 (Homo sapiens) (Q00987 whole entry, looked up): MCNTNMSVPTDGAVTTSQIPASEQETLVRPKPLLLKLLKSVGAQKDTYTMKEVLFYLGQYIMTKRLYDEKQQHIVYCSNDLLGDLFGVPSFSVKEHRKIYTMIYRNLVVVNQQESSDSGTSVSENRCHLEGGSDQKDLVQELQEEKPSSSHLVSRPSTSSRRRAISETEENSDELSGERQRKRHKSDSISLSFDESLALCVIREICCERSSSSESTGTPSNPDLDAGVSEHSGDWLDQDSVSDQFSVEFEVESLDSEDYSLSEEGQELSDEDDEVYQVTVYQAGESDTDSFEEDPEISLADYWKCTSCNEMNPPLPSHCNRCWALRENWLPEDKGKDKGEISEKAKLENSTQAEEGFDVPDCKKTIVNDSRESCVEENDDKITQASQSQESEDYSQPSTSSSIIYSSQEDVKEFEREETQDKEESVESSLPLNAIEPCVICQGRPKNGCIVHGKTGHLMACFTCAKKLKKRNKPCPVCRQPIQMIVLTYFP
For the compound `O=C1NC(=O)N(CCc2ccc(F)cc2)C(=O)/C1=C/C=C/c1ccccc1`, the inhibition – broadly, the percentage by which the read-out fell short of the control – is 57.2% (active).
Consider `COC(=O)C1=C(c2ccc(F)cc2OCc2ccccc2)C[C@@H]2CC[C@H]1N2C(=O)NCc1ccc2[nH]ccc2c1`, for which the inhibition was 18.9%.
Under `CNCC(O)c1cc(F)c(OCc2ccccc2)c(OCc2ccccc2)c1F` (stereo not drawn) stands 17.8%; under `CNC(=O)O/N=C(\N)Cc1csc2ccccc12`, 52.6% (active); under `O=c1c2ccccc2nc(/C=C/c2ccc(F)cc2)n1-c1ccccc1O`, 31%.
Under `CCCCCn1c(=O)c(C(=O)NCc2ccccc2)c(O)c2ccccc21` stands 5.2%.
As for `O=C1C2(Cl)C3(Cl)C4(Cl)C(Cl)(Cl)C5(Cl)C3(Cl)C1(Cl)C5(Cl)C24Cl` (stereo not drawn), the figure is 49.5% (active); as for `CCOc1ccc(-c2cc(C)[n+](CCN(CC)CC)c(-c3ccc(OCC)cc3)c2)cc1`, 84.5% (active); as for `CCCCC(=O)N/N=C/c1c(O)n(CCC2=CCCCC2)c(=O)[nH]c1=O`, 20.9%.
In the case of `O=Cc1cn(Cc2ccc(F)cc2Cl)c2ccccc12`, the inhibition was 28%.
On to `O=C(c1cc2nc(-c3ccccc3)cc(-c3ccccc3)n2n1)N1CCC2(CC1)OCCO2`, for which the inhibition was 16.3%.
As for `Cc1cc2ccccn2c1C(C[N+](=O)[O-])c1c(F)cccc1Cl` (stereo not drawn), the figure is 99.1% (active).
As for `CCCCCCCCCCCCn1ccc(=N)cc1`, the figure is 98.3% (active).
Under `CC1(C)Cc2c(C#N)c(N3CCNCC3)nc(-c3ccco3)c2CS1` stands 24.1%.
`CC(Cc1ccccc1)NCCC(c1ccccc1)c1ccccc1` (stereo not drawn): the inhibition was 19.1%.
As for `CNC(=O)O/N=C(\N)Cc1csc2ccc(Cl)cc12`, the figure is 90.3% (active); as for `COC(=O)C1=C(c2ccc(F)cc2OCc2ccccc2)C[C@@H]2CC[C@H]1N2C(=O)NCc1ccc(Cl)cc1`, 31.1%; as for `N#CC1=C(N)Oc2c(c(=O)oc3ccccc23)C1c1ccccc1OC(=O)c1cccs1` (stereo not drawn), 15.1%.
